Results from PubChem BioAssay AID1490 (National Center for Advancing Translational Sciences (NCATS), 2009).
About 11,000 (3.5%) of roughly 310,000 compounds were called active. Inconclusive results (about 4%) are left out. Calls come from the whole dose curve; as a rule, active = well fitted inhibition curve with a large enough effect; inconclusive = small, poorly fitted or top-dose-only effect, or another doubt; inactive = no such curve, though single readings can be large or run the other way. Only a selection was taken, and actives are over-represented in it overall. The source holds several records for some structures; these can differ, active in one and inactive in another.

biological target: 4'-phosphopantetheinyl transferase ffp (Bacillus subtilis) (UniProt Q9F4F7); experiment: qHTS Assay for Inhibitors of Bacillus subtilis Sfp phosphopantetheinyl transferase (PPTase); settings: Biochemical Sfp PPTase activity;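 note: the enzyme is Sfp with the accession as filed and its product quenches rhodamine fluorescence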;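 for largest response in the series, negative = inhibition: 0% = enzyme reaction without inhibitor and -100% = no enzyme wells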
How it was run: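 After 15 min at room temperature with compound, 15 nM Sfp received 5 uM rhodamine-CoA plus 12.5 uM BHQ-2-ybbR (50 mM Hepes pH 7.6, 10 mM MgCl2). Rate came from the fluorescence difference over 30 min, ex 525/em 598 nm.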
Potency is the fitted concentration of half-maximal effect.

Row | SMILES | largest response in the series, negative = inhibition | Potency
1 | Cc1cccc(OCC(=O)Nc2ccc(NC(=O)c3ccco3)c(C)c2)c1 | 16.8% (inactive) | 
2 | NNC(=O)c1nnn(-c2nonc2N)c1CN1CCCC1 | 14.1% (inactive) | 
3 | CCOC(=O)c1c(NC(=O)/C=C/c2ccco2)sc(C)c1C | -8.04% (inactive) | 
4 | CCN1C(=O)/C(=C2/Sc3ccccc3N2CCCS(=O)(=O)O)SC1=S | 8.36% (inactive) | 79.4 µM (active)
5 | COc1cccc(C2Nc3cccc4cccc(c34)N2)c1 | 6.1% (inactive) | 
6 | CCCOC(=O)Nc1sc2c(c1C(=O)OCC)CCC2 |  | 14.1 µM (active)
7 | O=Cc1c(N2CCN(c3cccc(Cl)c3)CC2)nc2ccccn2c1=O | -4.2% (inactive) | 
8 | O=C1Nc2cc(C(=O)N3CCN(c4ccc(F)cc4)CC3)ccc2NC1CSCc1cccc(F)c1 (stereo unspecified) |  | 44.7 µM (active)
9 | CCOC(=O)C1=NOC(Cn2cc(C(C)=O)c(=O)[nH]c2=O)C1 (stereo unspecified) | 15.9% (inactive) | 
10 | CCSc1nc(-c2ccc(OC)cc2)cc(-c2ccc(OC)cc2)c1C#N | 4.06% (inactive) | 
11 | Cc1cccc(C)c1NC(=O)C1CCCN1C(=O)OC(C)(C)C (stereo unspecified) | 0.244% (inactive) | 
12 | CCCCOC(=O)Cn1c(=O)n(CC(=O)OCCCC)c2cc(C)ccc21 | 7.32% (inactive) | 
13 | CC(=O)N1CCCc2cc(S(=O)(=O)N3CCCC(C(=O)N4CCN(c5cccc(Cl)c5)CC4)C3)ccc21 (stereo unspecified) | -7.31% (inactive) | 
14 | CCn1cc(C(=O)N[C@@H](C)C(=O)NCCO)c(=O)c2cc3c(cc21)OCO3 | 20.9% (inactive) | 
15 | COc1ccc(OC)c(NC(=O)c2ccc3c(c2)CCN3S(C)(=O)=O)c1 | 9.13% (inactive) | 
16 | Cc1ccc(C2CC2C(=O)NN)cc1 (stereo unspecified) | 6.91% (inactive) | 
17 | CCCCC(C(=O)NC(C)(C)C)N(Cc1ccccc1)C(=O)c1snc(C(N)=O)c1N (stereo unspecified) | 3.56% (inactive) | 
18 | CCCn1c(CCNc2nc(-c3ccc(OC)cc3)cs2)nc2ccccc21 | -0.532% (inactive) | 
19 | Cc1ccc(CNC(=O)Cn2cnc(S(=O)(=O)N3CCCCC3)c2)o1 | 14.3% (inactive) | 
20 | CCOc1ccc(N2C(=O)CC(N(O)c3ccccc3)C2=O)cc1 (stereo unspecified) | -14.7% (inactive) | 

Row | SMILES | largest response in the series, negative = inhibition | Potency
21 | COc1cccc(C2/C(=C(/O)c3ccc(F)cc3)C(=O)C(=O)N2CCN(C)C)c1 (stereo unspecified) | -8.12% (inactive) | 
22 | O=C(CSc1nncs1)NC1CCCc2ccccc21 (stereo unspecified) | 15.6% (inactive) | 
23 | O=C(N/C(=C\c1ccc(O)cc1)C(=O)N1CCCCC1)c1ccccc1 | 11.6% (inactive) | 
24 | O=C(CN1C(=O)COc2ccccc21)Nc1ccc(F)cc1 |  | 50.1 µM (active)
25 | S=c1[nH]nc2c3c4c(sc3ncn12)CCCC4 |  | 56.2 µM (active)
26 | CC(=O)Nc1ccc(S(=O)(=O)NC2Cc3ccccc3C2)cc1 | 10.7% (inactive) | 
27 | CCC(C)C(NC(=O)C1CCC(=O)N1C(=O)OCc1ccccc1)C(=O)NC(C(=O)N1CCCC1C(N)=O)C(C)CC (stereo unspecified) | 18.8% (inactive) | 
28 | Cc1csc(-c2nc3ccccc3n2C)n1 | -0.542% (inactive) | 
29 | COc1ccc(OC)c(CCNC(=O)CCn2ccc3cc(S(=O)(=O)N4CCCC4)ccc32)c1 | 4.91% (inactive) | 
30 | Cc1cccc(N2CCN(C(=O)c3cccc(N4C(=O)C5C6C=CC(C6)C5C4=O)c3)CC2)c1C (stereo unspecified) | 14.6% (inactive) | 
31 | CCOC(=O)C1CCCN(CCSc2ccc(C)cc2)C1 (stereo unspecified) | 12.5% (inactive) | 
32 | S=c1[nH]nc(-c2cc(-c3ccccc3)n[nH]2)n1/N=C/c1c2ccccc2cc2ccccc12 |  | 50.1 µM (active)
33 | CCN1CCc2c(C#N)c(NCc3ccccc3)nc(NCCO)c2C1 | -12.9% (inactive) | 
34 | CCn1c(COc2ccccc2)nnc1SCC(=O)NCc1ccco1 | 21.1% (inactive) | 
35 | O=C(c1cccnc1)N(c1cc2sc(=O)oc2c2ccccc12)S(=O)(=O)c1ccccc1 |  | 3.98 µM (active)
36 | O=[N+]([O-])c1cccc(/C=N/Nc2ncc(Br)cn2)c1 | 16.8% (inactive) | 
37 | Nc1ccc2nc3c(=O)[nH]c(=S)[nH]c3nc2c1 |  | 8.91 µM (active)
38 | CC(=O)Nc1ccc(S(=O)(=O)Nc2cc(C)cn(Cc3ccc(C)cc3)c2=O)cc1 | 1.38% (inactive) | 
39 | CCOCc1nnc(NC(=O)CCC2CCCCC2)s1 | 18.1% (inactive) | 
40 | Cc1c(Cl)cccc1NC(=O)NCCCN1CCCC1=O | 4.97% (inactive) | 

Row | SMILES | largest response in the series, negative = inhibition | Potency
41 | COc1cccc(-n2c(=S)sc3c(=O)n(-c4ccccc4C)c(SCC(=O)O)nc32)c1 | 4.84% (inactive) | 
42 | CC(=O)N(CCCN(C)C)c1nc2ccc(C)cc2s1 | 15.8% (inactive) | 
43 | CCOC(=O)N1CCN(S(=O)(=O)c2ccc(Br)cc2)CC1 | 12.6% (inactive) | 
44 | COc1ccc(S(=O)(=O)/N=C2\C=C(NS(=O)(=O)c3ccccc3)C(=O)c3ccccc32)cc1 | -20.9% (inactive) | 
45 | Fc1ccc(COc2ccc(-c3nnco3)cc2)cc1 | 12.8% (inactive) | 
46 | Cn1sc(=O)c2cc(S(=O)(=O)NC3CC3)ccc21 |  | 11.2 µM (active)
47 | COc1cccc(NC(=O)C/C(C)=N/NC(=O)C2CCCCC2)c1 | 9.15% (inactive) | 
48 | C/C=C/C(=O)Nc1nnc(C(C)C)s1 | -3.92% (inactive) | 
49 | CN(CC(=O)Nc1c(Cl)cccc1Cl)C(=O)c1ccncc1 | 13.1% (inactive) | 
50 | O=C(Nc1ccc(Cl)cn1)Nc1cccs1 |  | 39.8 µM (active)
51 | Cc1ccc(CCN2CC(C(=O)NCCc3ccccc3)CC2=O)cc1 (stereo unspecified) | 20.9% (inactive) | 
52 | COCCCNC(=O)C1CC(=O)N(CCc2ccccc2)C1 (stereo unspecified) | 9.12% (inactive) | 
53 | O=C(Nc1ccccc1Cl)O/N=C(/c1ccccc1)c1ccccn1 |  | 79.4 µM (active)
54 | Cc1ccc(NC(=O)c2csc3c2CCCC3)cc1 | -32.4% (inactive) | 
55 | COC(=O)C1(C)C=CC2(CCCCC2)N1C(C)=O (stereo unspecified) | -0.895% (inactive) | 
56 | Cc1ccc(C(=O)NC(=S)NCCN2CCOCC2)cc1 | 0.183% (inactive) | 
57 | Cc1ccc(-c2nn(-c3ccccc3)cc2CN(Cc2ccccc2)C(=O)CCC(=O)O)o1 |  | 8.91 µM (active)
58 | N#Cc1cccc(NC(=O)CN2CCCCCC2)c1 | 7.01% (inactive) | 
59 | NS(=O)(=O)c1ccc(CCNS(=O)(=O)c2cccc3cccnc23)cc1 | 2.24% (inactive) | 
60 | Cc1ccccc1CNC(=O)CCC(=O)N1Cc2ccccc2Oc2ncccc21 | 19% (inactive) | 
